Shown are actives, neighbours in structure and some others; about 6.9% of the full set was active somewhere.
Vif-APOBEC3F blk: qHTS for Inhibitors of Vif-A3F Interactions: qHTS | 390,000 compounds, 0.2% hits | HeLa A3F-eYFP + Vif (tagged APOBEC3F with the HIV-1 protein that degrades it), YFP fluorescence increase | Potency, µM (series often up to 46.1 µM), for inactives: at the top dose activity, negative = active; also: potency is read from the fitted curve at half-maximal effect; % of control where 0% means no effect; nearly all actives have a fitted effect of over 65% in size
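Fluorescence increase (Ex 488/Em 500-530) after overnight compound treatment at 37 deg C flags inhibition of Vif-driven A3F-eYFP loss in stable HeLa A3F-eYFP/Vif cells seeded overnight beforehand.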
Giardia killer: Small Molecules that selectively kill Giardia lamblia: qHTS. activity change, % at 7.66 µM, hits read low. Giardia lamblia trophozoite viability. 340,000 compounds, 0.15% hits; in the data active = activity change below about -80%; inconclusive = between about -30% and that limit;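 also: parasites exposed to compound for two days anaerobically before the ATP read; % is scaled to controls: 0 for no effect and ±100 for the full control effect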
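Media and compound were dispensed first, then trophozoites at 100 cells/well; plates sat 48 hrs at 37 deg C without oxygen before ATP luminescence reagent was added and read after 15-30 min at room temperature.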
Vif-A3G inh: qHTS for Inhibitors of Vif-A3G Interactions: qHTS | HeLa A3G-eYFP + Vif (tagged APOBEC3G with the HIV-1 protein that degrades it), YFP fluorescence, overnight | DNA dC->dU-editing enzyme APOBEC-3G (Homo sapiens), Q9HC16 | 410,000 compounds, 0.076% hits | Potency, µM (titrated, usually from 46.1 µM), without a hit: at the highest dose activity, negative = active, usual class: inhibitors | AID 602310, 2012; also: potency is read from the fitted curve at half-maximal effect; % is scaled to controls: 0 for no effect and ±100 for the full control effect; nearly all actives have a fitted effect of over 60% in size
Target sequence (Q9HC16 whole entry, looked up): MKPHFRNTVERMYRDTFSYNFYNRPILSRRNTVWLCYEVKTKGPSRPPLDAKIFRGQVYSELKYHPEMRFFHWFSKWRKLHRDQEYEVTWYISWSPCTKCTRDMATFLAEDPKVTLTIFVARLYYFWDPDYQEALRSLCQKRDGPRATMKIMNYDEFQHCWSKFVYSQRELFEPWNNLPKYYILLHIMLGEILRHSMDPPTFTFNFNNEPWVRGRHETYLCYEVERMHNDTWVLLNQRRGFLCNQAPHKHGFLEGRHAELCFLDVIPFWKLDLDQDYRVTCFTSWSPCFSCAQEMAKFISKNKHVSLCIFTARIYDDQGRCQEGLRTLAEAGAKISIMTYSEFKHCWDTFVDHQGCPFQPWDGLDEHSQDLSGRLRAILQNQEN
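HeLa cells stably expressing Vif and C-terminally eYFP-tagged A3G, seeded overnight at 37 deg C, then exposed to compound by pintool overnight at 37 deg C. Rise in yellow fluorescence (Ex 488/Em 500-530, Acumen) marks blocked Vif-driven A3G degradation.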
IL-1B inflam inh: qHTS for Inhibitors of Inflammasome Signaling: IL-1-beta AlphaLISA Primary Screen. AID 743279, 2014. 360,000 compounds, 4.7% hits. THP-1 LPS/ATP IL-1B secretion, AlphaLISA, 16 h; stronger effect = lower value. activity change, % at 57.5 µM; in the data active = activity change below about -50%; inconclusive = mostly about -30% to -49%; also: % is scaled to controls: 0 for no effect and ±100 for the full control effect
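Secreted IL-1B measured by AlphaLISA bead assay after 16 h compound exposure of THP-1 cells; compounds (final up to 57.5 uM) added 1 h before LPS (250 ng/mL) and ATP (1.25 mM) stimulation; lower signal means less secretion.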
MCF10A rereplic: A quantitative high throughput screen for small molecules that induce DNA re-replication in MCF 10a normal breast cells; MCF 10A DNA re-replication, Hoechst nuclear intensity, 48 h; Potency, µM (series often up to 46.1 µM), inactives show at the top dose activity, positive = re-replication, actives largely listed as activators; 350,000 compounds, 2.9% hits; also: potency is read from the fitted curve at half-maximal effect; % of control where 0% means no effect; nearly all actives have a fitted effect of over 50% in size
SW480 rereplic: A quantitative high throughput screen for small molecules that induce DNA re-replication in SW480 colon adenocarcinoma cells | SW480 DNA re-replication, Hoechst DNA content imaging, 48 h | Potency, µM (top dose mostly 46.1 µM), without a hit: top-dose re-replication activation, most hits filed as activators | 340,000 compounds, 1.8% hits; also: potency is read from the fitted curve at half-maximal effect; % of control where 0% means no effect; nearly all actives have a fitted effect of over 55% in size
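Quantitative HTS format with DMSO vehicle controls; 48 hr drug incubation at 37 C, then 40 min Hoechst staining and scanning imager measurement at 405 nm excitation.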
Numbers without * were called inactive; u = inconclusive; x = not tested or not shown; ! = not confirmed by another sample; [ ] = another dose, or the depositor's remark. Unless noted, calls follow the shape of the dose curve; as a rule, active = well fitted curve in the direction sought with a large enough effect; inconclusive = small, poorly fitted or top-dose-only effect, or another doubt; inactive = no such curve, though single readings can be large; an effect the other way counts as inactive or inconclusive.

SMILES	Vif-APOBEC3F blk	Giardia killer	Vif-A3G inh	IL-1B inflam inh	MCF10A rereplic	SW480 rereplic
CCOC(=O)[C@]12Cc3ccc4ccccc4c3[C@H]1N(Cc1ccccc1)C(=O)c1ccccc12	x	x	x	-56*	x	x
Cc1cccc(-n2c(/C=C/c3cccc4ccccc34)nc3ccccc3c2=O)c1	-2%	x	-3%	x	x	x
CCOC(=O)[C@]12Cc3c(cc(OC)c(OC)c3OC)[C@H]1N(Cc1ccccc1)C(=O)c1ccccc12	-4%	-14	-9%	u	u	0%
CCOC(=O)Cn1cc(/C=N/NC(=O)CC#N)c2ccccc21	-10%	-24	3%	-55*	0%	-87%
CN(C)CCNC(=O)C(=O)NCC1OCCCN1S(=O)(=O)c1cccs1 (configuration not stated)	-6%	24	1%	7	1%	u
COc1ccc2c(c1OC)C(=O)OC2C1c2cc3c(cc2CCN1C)OCO3 (configuration not stated)	-11%	-10	0%	11	u	-6%
NCC(=O)c1ccc(Br)cc1	x	x	0%	x	x	x
CNC(=O)Oc1ccccc1C(=O)Nc1ccccc1	x	x	x	x	3%	1%
Cn1cc([N+](=O)[O-])c(C(=O)Nc2ccc3c(C(F)(F)F)cc(=O)oc3c2)n1	3%	23	u	-95*	u	12µM*
COC(=O)C1=Nc2ccccc2/C1=C\c1c(O)n(-c2cc(OC)ccc2OC)c(=O)[nH]c1=O	-14%	14	-6%	-26	5%	2%
COc1cc(OC)c(OC)cc1CNCCc1ccc(F)cc1	7%	3	-2%	-12	8%	-1%
O=C(Nc1ccc(Cl)cc1)OC1CN2CCC1CC2 (configuration not stated)	-1%	16	5%	-52*	-11%	-3%
COc1ccc2c3c1OC1C(=O)CC[C@@]4(O)[C@@H](C2)N(C)CC[C@]314 (some centres not stated)	0%	-1	-24%	-72*	u	u
O=C(CCn1c(=O)oc2ccccc21)N1CCN(c2ccccc2Cl)CC1	-5%	10	u	10	9.2µM*	u
CN1CCC(N(C)c2nc(-c3ccc([N+](=O)[O-])cc3)nc3ccccc23)CC1	6%	6	-9%	-96*	24%	u
CC1=CC(O)C(O)C2(C)C1CC1OC(=O)C(O)C3C(C)C(O)C4(O)OCC13C42 (configuration not stated)	13%	-7	0%	38	17%	-4%
O=C(CN1CCOCC1)c1ccc2ccccc2c1	x	x	1%	x	x	x
CCN(CC(=O)Nc1ccccc1C(F)(F)F)C(=O)CCSc1ccc(F)cc1	u	6	-2%	-14	5%	8%
O=C1NC(=O)N(c2ccc3c(c2)OCO3)C(=O)/C1=C\c1ccc(N2CCCCC2)o1	4.5µM*	-6	-15%	-15	3%	-3%
O=C(CN1CC=C(c2ccccc2)CC1)NC(=O)NC1CCCCC1	7%	3	6%	-6	21µM*	-22%[1.84 µM]
O=[N+]([O-])c1ccc(N2CCOCC2)c2cccnc12	0%	-3	0%	-11	4%	-5%
O=C(CCC1CCCC1)c1c(O)c2ccccc2oc1=O	5%	2	0%	-11	18µM*	-8%
CN1C2CCC1/C(=C/c1ccccn1)C(=O)/C2=C\c1ccccn1	18%	-15	u	-101*	u	u
COc1ccc(-c2ccc3c(c2)CN(c2cccc(Cl)c2)Cc2cnnn2-3)cc1	x	x	-2%	-3	x	x
Cc1c(C)c2c(OCC(=O)N[C@@H](C)C(=O)O)cc3c(c2oc1=O)CCC(C)(C)O3	12%	7	0%	-1	-21%	-2%
SMILES	Vif-APOBEC3F blk	Giardia killer	Vif-A3G inh	IL-1B inflam inh	MCF10A rereplic	SW480 rereplic
COCCNC(=O)c1c(NC(=O)c2ccco2)n(Cc2ccccc2)c2nc3ccccc3nc12	u	-12	u	-8	u	2.6µM*
O=c1c2ccccc2nc(CN2CCCCCC2)n1-c1ccc(F)cc1	1%	10	-4%	-2	24%	-8%
CCCNC(=O)N1[C@H]2CC[C@@H]1C(C(=O)OC)=C(c1ccc(Cl)c(C(F)(F)F)c1)C2	-2%	15	-1%	-11	4%	22%
CC(=O)OC1C(O)C2=C3C4(C)C1C(C)(C)C(=O)CC4C3(O)C(OC(C)=O)C1(CC1C)C2=O (configuration not stated)	x	x	x	-121*	x	x
C[C@H]1O[C@@H](O[C@H]2[C@@H](O)C[C@H](O[C@H]3[C@@H](O)C[C@H](O[C@H]4CC[C@@]5(C)[C@H](CC[C@@H]6[C@@H]5CC[C@]5(C)[C@@H](C7=CC(=O)OC7)CC[C@]65O)C4)O[C@@H]3C)O[C@@H]2C)C[C@H](O)[C@@H]1O	-1%	42	-14%	-76*	0.065µM*	0.21µM*
CCC(=O)Nc1ccc(C(=O)NNC(=O)c2cc([N+](=O)[O-])cc([N+](=O)[O-])c2)cc1	3%	-25	1%	16	11%	-39%
CCC(C)NC(=O)c1c(N)n(Cc2ccc3c(c2)OCO3)c2nc3ccccc3nc12 (configuration not stated)	u	-7	-17%	u	u	u
COc1ccccc1CNCCc1ccc(F)cc1	-1%	25	3%	0	u	-5%
CCOc1ccc(-n2c(-c3ccoc3)nc3ccccc3c2=O)cc1	-12%	0	0%	-15	-9%	5%
O=c1[nH]c(=O)n(-c2ccc(F)cc2)c(O)c1/C=C1\C=Nc2ccccc21	u	4	-20%	13	5%	6%
O=c1cc(C(F)(F)F)c2cc3c4c(c2o1)CCCN4CCC3	u	-4	1%	86	10µM*	u
CN(C)C(=O)Oc1ccc2c(c1)O/C(=C\c1cccc(Cl)c1)C2=O	16%	-2	1%	-61*	7%	3%
CCOc1cccc(=NC2CCCCC2)c2c(C)n(C)c(C)c12	-1%	-14	3%	-97*	-1%	3%[9.22 µM]
N#Cc1cc2c(nc1SCC(=O)Nc1ccc(OC(F)(F)F)cc1)C1CCN2CC1	-9%	x	0%	x	x	x
CN(C)CC/C=C1/c2ccccc2Sc2ccc(Cl)cc21	-3%	-22	1%	-63*!	u	-65%
C[C@H](CO)N1C[C@H](C)[C@@H](CN(C)C(=O)Oc2ccc3ccccc3c2)OCc2cn(nn2)CCCC1=O	0%	x	-2%	20	x	x
COc1ccc(-n2c(O)c(/C=C3\C=Nc4ccc(Br)cc43)c(=O)[nH]c2=O)c(OC)c1	-5%	3	u	-96*	u	u
O=C(c1ccc(-c2ccccc2)c(F)c1)C1CCCN(CCO)C1 (configuration not stated)	-23%	21	7%	-75*	u	-3%
CCN(CC)CCOC(=O)C(C)(c1ccccc1)c1ccccc1	x	x	x	x	u	1%
